Laboratory results: PubChem BioAssay (EPA / NIEHS)
Results filed as inconclusive are left out. Active and inactive are the calls of the source. Rule for the calls, unless noted: active = hit-call score of the fitted dose curve at least 0.9, where 1 is the maximum; inconclusive = response in the unintended direction; inactive = score below 0.9.

Columns and labels:
[1] = CPHEA_Stoker_NIS_Cytotoxicity: Cytotoxicity Assessment for CPHEA's Radioactive Iodide Uptake (RAIU) Assay for Sodium/Iodide Symporter (NIS) Inhibition, Stoker and Laws Labs (AID 2283897);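 for AC50: active means loss of ATP signal versus DMSO meaning cytotoxicity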
How it was run: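 CellTiter-Glo ATP luminescence gauged viability in HEK293T cells expressing human NIS after 2 h chemical exposure. Concentrations ran 0.001–100 uM in 0.5% DMSO; DMSO served as baseline for the loss-of-signal fit.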

[2] = test system: Sodium/Iodide Symporter (NIS), SLC5A5 (gene 6528); experiment: CPHEA_Stoker_NIS_Inhibition_RAIU: CPHEA's Radioactive Iodide Uptake (RAIU) Assay for Sodium/Iodide Symporter (NIS) Inhibition, Stoker and Laws Labs (AID 2283841)
How it was run: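 Iodide uptake read as CPM of intracellular 125I (final 329 pM) after 2 h room-temperature exposure in HEPES-buffered HBSS, pH 7.4. Human NIS-expressing HEK293T cells; six concentrations 0.001–100 uM, 0.5% DMSO, normalised to DMSO wells.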

[3] = molecular target: frog Thyroid hormone Receptor alpha (TRa), thra-a (gene 397942) (UniProt P15204); experiment: ATG_frTRa_XSP2: Attagene TRANS-FACTORIAL Multi-Species (XSP2) HepG2 Assay for frog Thyroid hormone Receptor alpha (TRa) (AID 2283839)
How it was run: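 HepG2 cells transiently transfected with multiplexed GAL4-UAS reporter units expressing chimeric frog TRα-Gal4; reporter mRNA read 24 h after dosing by RT-PCR, FAM-labelled primer extension, HpaI digest and capillary electrophoresis. Gain of signal fitted versus DMSO.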

[4] = molecular target: human Thyroid hormone Receptor beta (TRb), THRB (gene 7068) (UniProt P10828); experiment: ATG_hTRb_XSP2: Attagene TRANS-FACTORIAL Multi-Species (XSP2) HepG2 Assay for human Thyroid hormone Receptor beta (TRb) (AID 2283840);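 note: actives raise reporter mRNA so potency reflects agonist-like gain of signal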
How it was run: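 HepG2 cells were transiently transfected with GAL4-UAS multiplexed reporter units expressing chimeric NR-Gal4 proteins, dosed 24 h; reporter mRNA was quantified by RT-PCR, fluorescent labeling, HpaI digestion and capillary electrophoresis, fitted for gain of signal versus DMSO.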

[5] = CEETOX_H295R_11DCORT_noMTC: CeeTox H295R High-throughput Steroidogenesis Assay for 11-Deoxycortisol (11DCORT), maximum tolerated concentration (MTC) filtered results only (AID 2283911; active = hit-call score of the fitted dose curve at least 0.9, where 1 is the maximum; inactive = score below 0.9); details: actives raise or lower the signal
How it was run: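 HPLC-MS/MS read-out of 11-deoxycortisol after MTBE extraction of H295R medium. Cells: forskolin 10 uM pre-stimulation 48 h, chemical 48 h, 0.1% DMSO final. Bidirectional fit vs DMSO baseline; no MTC filtering.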

[6] = CEETOX_H295R_OHPREG_noMTC: CeeTox H295R High-throughput Steroidogenesis Assay for OH-Pregnenolone (OHPREG), maximum tolerated concentration (MTC) filtered results only (AID 2283912; active = hit-call score of the fitted dose curve at least 0.9, where 1 is the maximum; inactive = score below 0.9); details: actives raise or lower the signal
How it was run: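 Medium 17alpha-hydroxypregnenolone quantified by reverse-phase HPLC-MS/MS after 48 h chemical exposure of forskolin-prestimulated (10 uM, 48 h) H295R, 0.1% DMSO final. Fitting bidirectional relative to DMSO; no maximum-tolerated-concentration filtering applied.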

[7] = CEETOX_H295R_OHPROG_noMTC: CeeTox H295R High-throughput Steroidogenesis Assay for OH-Progesterone (OHPROG), maximum tolerated concentration (MTC) filtered results only (AID 2283914; active = hit-call score of the fitted dose curve at least 0.9, where 1 is the maximum; inactive = score below 0.9); details: actives raise or lower the signal
How it was run: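 After 48 h forskolin (10 uM) prestimulation, H295R adrenal cells received test chemical in 0.1% DMSO for 48 h. Medium 17alpha-hydroxyprogesterone was MTBE-extracted and measured by HPLC-MS/MS; gain or loss relative to DMSO, no MTT-based MTC filtering.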

[8] = CEETOX_H295R_ANDR_noMTC: CeeTox H295R High-throughput Steroidogenesis Assay for Androstenedione (ANDR), maximum tolerated concentration (MTC) filtered results only (AID 2283915; active = hit-call score of the fitted dose curve at least 0.9, where 1 is the maximum; inactive = score below 0.9); details: actives raise or lower the signal
How it was run: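 Androstenedione secreted into medium was measured by LC-MS/MS after MTBE extraction. Human adrenal H295R cells received 10 uM forskolin for 48 h before 48 h chemical exposure (0.1% DMSO). Gain or loss fitted against DMSO, including concentrations above the MTT-derived MTC.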

[9] = CEETOX_H295R_CORTISOL_noMTC: CeeTox H295R High-throughput Steroidogenesis Assay for Cortisol, maximum tolerated concentration (MTC) filtered results only (AID 2283916; active = hit-call score of the fitted dose curve at least 0.9, where 1 is the maximum; inactive = score below 0.9); details: actives raise or lower the signal
How it was run: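 Cortisol secretion measured by LC-MS/MS after 48 h chemical treatment (final 0.1% DMSO) of forskolin-primed (10 uM, 48 h) H295R cells; gain or loss fitted relative to DMSO, without maximum-tolerated-concentration filtering.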

[10] = CEETOX_H295R_CORTIC_noMTC: CeeTox H295R High-throughput Steroidogenesis Assay for Corticosterone (CORTIC), maximum tolerated concentration (MTC) filtered results only (AID 2283917; active = hit-call score of the fitted dose curve at least 0.9, where 1 is the maximum; inactive = score below 0.9); details: actives raise or lower the signal
How it was run: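 Human adrenal H295R cells were prestimulated 48 h with 10 uM forskolin, then exposed 48 h to chemical in 0.1% DMSO. Medium corticosterone was MTBE-extracted and quantified by HPLC-MS/MS; bidirectional fits versus DMSO, concentrations not MTC-filtered.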

[11] = CEETOX_H295R_DOC_noMTC: CeeTox H295R High-throughput Steroidogenesis Assay for DOC, maximum tolerated concentration (MTC) filtered results only (AID 2283918; active = hit-call score of the fitted dose curve at least 0.9, where 1 is the maximum; inactive = score below 0.9); details: actives raise or lower the signal
How it was run: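 11-Deoxycorticosterone secreted by human adrenal H295R cells quantified by HPLC-MS/MS after 48 h chemical exposure (0.1% DMSO), following 48 h 10 uM forskolin prestimulation. Concentrations not filtered by MTT-derived MTC; bidirectional fitting.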

[12] = CEETOX_H295R_PROG_noMTC: CeeTox H295R High-throughput Steroidogenesis Assay for Progesterone (PROG), maximum tolerated concentration (MTC) filtered results only (AID 2283920; active = hit-call score of the fitted dose curve at least 0.9, where 1 is the maximum; inactive = score below 0.9); details: actives raise or lower the signal
How it was run: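 Progesterone secreted into medium was measured by HPLC-MS/MS after MTBE extraction, following 48 h chemical exposure (0.1% DMSO) of forskolin-prestimulated (10 uM, 48 h) H295R adrenal cells. Gain or loss fitted against DMSO; no MTC filtering.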

[13] = CEETOX_H295R_TESTO_noMTC: CeeTox H295R High-throughput Steroidogenesis Assay for Testosterone (TESTO), maximum tolerated concentration (MTC) filtered results only (AID 2283924; active = hit-call score of the fitted dose curve at least 0.9, where 1 is the maximum; inactive = score below 0.9); details: actives raise or lower the signal
How it was run: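 Medium testosterone, measured by HPLC-MS/MS after liquid-liquid extraction, was fitted in both directions relative to DMSO without MTC filtering. Adrenal H295R cells received 48 h chemical exposure (0.1% DMSO final) after 48 h forskolin (10 uM) prestimulation; viability by MTT.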

[14] = molecular target: Thyroid hormone receptor alpha (Rattus norvegicus) + Thyroid hormone receptor beta (Rattus norvegicus) (UniProt P18113+P63059); experiment: TOX21_TR_LUC_GH3_Agonist_Followup: Tox21 GH3 Thyroid Hormone Receptor Agonism Luciferase Follow-Up Assay (AID 2283939)
How it was run: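 Agonist-mode confirmatory run: 15 concentrations (5 nM to 92 uM final) on GH3 rat pituitary cells, 24 h at 37C/5% CO2, T3 as positive control. Luminescence read with ONE-Glo after 30 min.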

[15] = molecular target: human Thyroid hormone Receptor alpha (TRa), THRA (gene 7067) (UniProt P10827); experiment: ATG_hTRa_XSP2: Attagene TRANS-FACTORIAL Multi-Species (XSP2) HepG2 Assay for human Thyroid hormone Receptor alpha (TRa) (AID 2283838)
How it was run: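 Gain-of-signal in reporter mRNA, relative to DMSO, after 24 h dosing of transfected HepG2; quantitation by RT-PCR fragment analysis on capillary electrophoresis.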

PGR (gene 5241) [16] = molecular target: PGR (gene 5241) (UniProt P06401); experiment: TOX21_PR_BLA_Followup_Antagonist_ratio: Tox21 HEK293 Progesterone Receptor (PR) Antagonism Beta-lactamase Follow-Up Assay, Ratio (AID 2283934)
How it was run: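 Read-out: blue/green beta-lactamase FRET ratio (cleaved ch2 over uncleaved ch1), fitted relative to DMSO baseline. Cells: PR-UAS-bla HEK293T, GAL4-UAS reporter, stimulated with 1 nM R5020 final; 16 hr compound exposure, 37C.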

[17] = TOX21_PR_BLA_Followup_Agonist_viability: Viability Assessment in the Tox21 HEK293 Progesterone Receptor (PR) Agonism Beta-lactamase Follow-Up Assay (AID 2283935);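 note: signal loss means lower viability so actives are cytotoxic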
How it was run: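 Luminescent ATP quantitation (CellTiter-Glo, 30 min, room temperature) in the same wells as the beta-lactamase read, on PR-UAS-bla HEK293T cells exposed to compound for 16 hr at 37C in 2% charcoal-stripped serum.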

[18] = TOX21_PR_BLA_Followup_Antagonist_viability: Viability Assessment in the Tox21 HEK293 Progesterone Receptor (PR) Antagonism Beta-lactamase Follow-Up Assay (AID 2283936);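 note: cells exposed to compound with R5020 agonist for 16 h; hits lower the luminescence signal meaning cytotoxicity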
How it was run: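 PR-UAS-bla HEK293T cells in medium with 2% charcoal-stripped FBS were treated with compounds plus R5020 for 16 hr at 37C. After the beta-lactamase read, CellTiter-Glo was added to the same wells and luminescence read after 30 min at room temperature.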

PGR (gene 5241) [19] = molecular target: PGR (gene 5241) (UniProt P06401); experiment: TOX21_PR_LUC_Followup_Antagonist: Tox21 HEK293 Progesterone Receptor (PR) Antagonism Luciferase Follow-Up Assay (AID 2283938);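 note: curve fitted upward as signal gain over DMSO baseline despite antagonist label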
How it was run: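 HEK293-PR-A-luc cells were precultured 5 days in medium with 10% charcoal-stripped FBS, seeded 3,000/well, then exposed to compounds in DMSO for 16 h at 37C. Luciferase was read by ONE-Glo luminescence after 30 min at room temperature.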

[20] = TOX21_PR_LUC_Followup_Antagonist_viability: Viability Assessment in the Tox21 HEK293 Progesterone Receptor (PR) Antagonism Luciferase Follow-Up Assay (AID 2283940)
How it was run: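 Read-out: CellTiter-Glo ATP luminescence, loss of signal taken as reduced viability. Cells: HEK293-PR-A-luc, 3,000/well, 5 h settling, then 16 h compound exposure at 37C, 0% CO2.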

human Thyroid hormone Receptor beta (TRb), THRB (gene 7068), sequence (P10828 whole entry, looked up, the tested form may be a part): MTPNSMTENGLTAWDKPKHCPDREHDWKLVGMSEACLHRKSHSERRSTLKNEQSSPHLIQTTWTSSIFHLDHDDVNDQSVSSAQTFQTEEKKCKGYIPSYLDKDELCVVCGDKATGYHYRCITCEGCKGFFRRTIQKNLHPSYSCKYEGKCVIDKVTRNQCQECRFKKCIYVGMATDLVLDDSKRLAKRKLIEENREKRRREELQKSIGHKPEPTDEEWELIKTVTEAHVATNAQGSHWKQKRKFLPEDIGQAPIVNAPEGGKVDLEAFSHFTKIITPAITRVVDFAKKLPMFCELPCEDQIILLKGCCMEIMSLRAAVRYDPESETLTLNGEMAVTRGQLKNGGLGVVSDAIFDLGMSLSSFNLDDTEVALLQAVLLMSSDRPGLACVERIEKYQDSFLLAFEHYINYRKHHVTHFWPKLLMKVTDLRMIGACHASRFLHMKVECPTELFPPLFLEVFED
frog Thyroid hormone Receptor alpha (TRa), thra-a (gene 397942), sequence (P15204 whole entry, looked up, the tested form may be a part): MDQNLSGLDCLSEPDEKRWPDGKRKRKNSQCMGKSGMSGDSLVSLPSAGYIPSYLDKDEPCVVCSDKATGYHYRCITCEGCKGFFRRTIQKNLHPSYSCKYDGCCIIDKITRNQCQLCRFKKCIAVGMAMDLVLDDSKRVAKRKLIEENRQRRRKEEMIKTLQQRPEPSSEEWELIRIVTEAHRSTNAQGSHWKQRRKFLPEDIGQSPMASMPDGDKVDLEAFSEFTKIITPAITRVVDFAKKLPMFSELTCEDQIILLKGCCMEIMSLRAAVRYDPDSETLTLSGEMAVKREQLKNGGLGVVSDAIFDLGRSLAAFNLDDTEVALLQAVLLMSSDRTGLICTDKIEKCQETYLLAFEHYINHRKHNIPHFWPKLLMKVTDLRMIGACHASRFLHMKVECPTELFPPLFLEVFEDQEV
PGR (gene 5241), sequence (P06401 whole entry, looked up, the tested form may be a part): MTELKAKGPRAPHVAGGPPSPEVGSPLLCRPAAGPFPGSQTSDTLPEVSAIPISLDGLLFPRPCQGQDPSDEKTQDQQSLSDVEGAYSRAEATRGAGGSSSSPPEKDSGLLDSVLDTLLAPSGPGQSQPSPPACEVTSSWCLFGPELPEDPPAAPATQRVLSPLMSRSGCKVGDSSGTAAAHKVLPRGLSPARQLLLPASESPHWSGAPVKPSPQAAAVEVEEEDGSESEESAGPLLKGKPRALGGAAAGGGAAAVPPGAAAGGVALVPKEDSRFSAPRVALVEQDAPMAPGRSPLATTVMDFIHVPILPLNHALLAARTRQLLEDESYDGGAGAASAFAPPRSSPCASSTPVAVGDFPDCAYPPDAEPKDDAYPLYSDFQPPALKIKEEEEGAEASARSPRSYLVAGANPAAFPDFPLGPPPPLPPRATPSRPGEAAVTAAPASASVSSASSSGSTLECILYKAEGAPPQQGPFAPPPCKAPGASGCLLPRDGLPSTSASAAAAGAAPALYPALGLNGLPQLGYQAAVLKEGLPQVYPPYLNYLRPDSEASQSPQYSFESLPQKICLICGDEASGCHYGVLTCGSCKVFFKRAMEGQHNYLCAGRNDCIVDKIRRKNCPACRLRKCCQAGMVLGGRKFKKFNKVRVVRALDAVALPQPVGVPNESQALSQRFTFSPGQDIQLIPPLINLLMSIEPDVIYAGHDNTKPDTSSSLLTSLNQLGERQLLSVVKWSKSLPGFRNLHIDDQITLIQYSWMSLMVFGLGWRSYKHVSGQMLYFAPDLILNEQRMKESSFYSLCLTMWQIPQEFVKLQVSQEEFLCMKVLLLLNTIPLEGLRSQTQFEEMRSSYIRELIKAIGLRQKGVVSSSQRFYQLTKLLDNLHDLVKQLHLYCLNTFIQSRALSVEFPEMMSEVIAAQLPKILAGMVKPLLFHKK
human Thyroid hormone Receptor alpha (TRa), THRA (gene 7067), sequence (P10827 whole entry, looked up, the tested form may be a part): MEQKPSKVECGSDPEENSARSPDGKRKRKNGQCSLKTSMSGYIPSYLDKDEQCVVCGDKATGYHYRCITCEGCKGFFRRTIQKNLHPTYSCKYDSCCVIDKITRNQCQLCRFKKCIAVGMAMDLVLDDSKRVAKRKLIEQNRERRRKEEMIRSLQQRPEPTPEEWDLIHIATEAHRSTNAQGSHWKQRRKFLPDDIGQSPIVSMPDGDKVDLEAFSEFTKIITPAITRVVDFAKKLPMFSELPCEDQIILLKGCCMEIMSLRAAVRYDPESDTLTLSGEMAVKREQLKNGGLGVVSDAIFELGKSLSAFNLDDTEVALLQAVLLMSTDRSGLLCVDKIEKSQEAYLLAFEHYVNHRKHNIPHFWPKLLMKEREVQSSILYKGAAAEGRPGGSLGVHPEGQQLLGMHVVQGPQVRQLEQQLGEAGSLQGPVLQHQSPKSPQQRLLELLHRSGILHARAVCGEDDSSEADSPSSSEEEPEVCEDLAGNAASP
Thyroid hormone receptor alpha (Rattus norvegicus) + Thyroid hormone receptor beta (Rattus norvegicus), sequence (P63059 whole entry, looked up): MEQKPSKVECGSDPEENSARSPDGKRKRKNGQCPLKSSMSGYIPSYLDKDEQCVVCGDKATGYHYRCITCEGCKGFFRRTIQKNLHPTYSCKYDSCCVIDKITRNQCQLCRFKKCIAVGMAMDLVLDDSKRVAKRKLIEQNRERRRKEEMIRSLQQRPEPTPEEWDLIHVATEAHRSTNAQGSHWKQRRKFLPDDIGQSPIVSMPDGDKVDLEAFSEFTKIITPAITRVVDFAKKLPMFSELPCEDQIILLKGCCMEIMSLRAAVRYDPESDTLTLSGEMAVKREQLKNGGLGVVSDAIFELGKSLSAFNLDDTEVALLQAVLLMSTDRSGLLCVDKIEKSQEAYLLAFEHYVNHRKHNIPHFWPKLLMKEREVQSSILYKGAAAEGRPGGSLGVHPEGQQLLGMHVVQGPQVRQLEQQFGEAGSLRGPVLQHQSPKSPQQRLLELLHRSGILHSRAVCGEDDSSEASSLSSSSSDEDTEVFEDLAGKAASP
Thyroid hormone receptor alpha (Rattus norvegicus) + Thyroid hormone receptor beta (Rattus norvegicus), sequence (P18113 whole entry, looked up): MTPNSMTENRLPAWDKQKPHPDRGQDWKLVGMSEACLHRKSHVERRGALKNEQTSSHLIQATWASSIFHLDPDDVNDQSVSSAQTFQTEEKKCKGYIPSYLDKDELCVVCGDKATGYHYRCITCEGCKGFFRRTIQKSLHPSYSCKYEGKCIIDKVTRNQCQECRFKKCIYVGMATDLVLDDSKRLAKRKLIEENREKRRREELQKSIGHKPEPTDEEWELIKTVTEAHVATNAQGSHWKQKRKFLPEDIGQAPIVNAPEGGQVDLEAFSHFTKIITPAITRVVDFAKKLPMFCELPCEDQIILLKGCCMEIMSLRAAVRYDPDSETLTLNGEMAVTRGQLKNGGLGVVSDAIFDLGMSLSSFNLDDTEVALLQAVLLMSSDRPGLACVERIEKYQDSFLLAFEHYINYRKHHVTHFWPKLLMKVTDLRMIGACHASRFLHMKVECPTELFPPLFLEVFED

CN(C)c1ccc(N=NS(=O)(=O)O)cc1
outcome [1]: inactive

CCOC(=O)c1ccc(C2CCC(NC[C@H](O)COc3ccc(O)c(NS(C)(=O)=O)c3)CC2)cc1 (stereo not given in full)
outcome [1]: inactive

CCOc1cccc(-n2cc(C(=O)N3CCN(c4cc(C(=O)O)c5ccccc5c4)CC3)nc2-c2ccc(C)cc2)c1
AC50 [2]: 83.6 µM (active)
AC50 [1]: 6.27 µM (active)

Clc1nc(Cl)c(Cl)c(Cl)c1Cl
outcome [3]: inactive
outcome [4]: inactive
outcome [2]: inactive
outcome [1]: inactive

Cc1[nH]cnc1C[C@H]1CCc2c(C)c3ccccc3n2C1=O
outcome [2]: inactive
outcome [1]: inactive

Fc1ccccc1[C@@H](F)COC1CCC(Nc2ncnc3[nH]ncc23)CC1 (stereo not given in full)
AC50 [2]: 89.1 µM (active)
AC50 [1]: 9.92 µM (active)

CC(C)=CCC/C(C)=C\CO
outcome [5]: inactive
outcome [6]: inactive
outcome [7]: inactive
outcome [8]: inactive
AC50 [9]: 61.5 µM (active)
AC50 [10]: 57.7 µM (active)
outcome [11]: inactive
outcome [12]: inactive
outcome [13]: inactive
outcome [14]: inactive

COc1ccc(/C=C/S(=O)(=O)NC(=O)c2ccc(C)cc2Cl)cc1
outcome [1]: inactive

Oc1ccc2c(c1)-c1ccccc1C2
outcome [15]: inactive
outcome [3]: inactive
outcome [4]: inactive

CC(C)(O)c1coc(S(=O)(=O)NC(=O)Nc2c3c(cc4c2CCC4)CCC3)c1
outcome [1]: inactive

CCCCCCc1ccc(O)cc1O
outcome [1]: inactive

O=C(CCCCCCCCc1cccnc1)N1CCC(C=C(c2ccccc2)c2ccccc2)CC1
outcome [2]: inactive
outcome [1]: inactive

O=c1[nH]c2ccc(S(=O)CCN3CCC(Cc4ccc(F)cc4)CC3)cc2o1 (stereo not given)
outcome [2]: inactive
outcome [1]: inactive

COCCOc1cc2cc(C(=O)NC3CCN(C(C)C)CC3)n(CC(=O)Nc3ccc(Cl)cn3)c2cn1
outcome [2]: inactive
outcome [1]: inactive

O=C(O)c1cccc(N(Cc2cccnc2)c2ccc(OC(F)F)c(OC(F)F)c2)c1
outcome [1]: inactive

CCOC(=O)COc1ccc2c(c1)CC(NCC(O)c1cccc(Cl)c1)CC2 (stereo not given)
outcome [2]: inactive
outcome [1]: inactive

Cn1c(=O)cc(Oc2ccc(F)cc2F)c2cnc(NCC(C)(C)O)nc21
outcome [1]: inactive

O=P(OC(CCl)CCl)(OC(CCl)CCl)OC(CCl)CCl
outcome [3]: inactive
outcome [4]: inactive
outcome [2]: inactive
outcome [1]: inactive
AC50 (PGR (gene 5241) [16]): 18.2 µM (active)
outcome [17]: inactive
outcome [18]: inactive
AC50 (PGR (gene 5241) [19]): 46.1 µM (active)
outcome [20]: inactive

O=C(OC[C@H]1O[C@@H](OC(=O)c2cc(O)c(O)c(OC(=O)c3cc(O)c(O)c(O)c3)c2)[C@H](OC(=O)c2cc(O)c(O)c(OC(=O)c3cc(O)c(O)c(O)c3)c2)[C@@H](OC(=O)c2cc(O)c(O)c(OC(=O)c3cc(O)c(O)c(O)c3)c2)[C@@H]1OC(=O)c1cc(O)c(O)c(OC(=O)c2cc(O)c(O)c(O)c2)c1)c1cc(O)c(O)c(OC(=O)c2cc(O)c(O)c(O)c2)c1
outcome [2]: inactive
outcome [1]: inactive

O=C(O)c1cc(N=Nc2ccc(S(=O)(=O)Nc3ccccn3)cc2)ccc1O
outcome [2]: inactive
outcome [1]: inactive

CC(C)c1cccc(C(C)C)c1N1C(=O)c2ccc(O)cc2C1=O
outcome [2]: inactive
outcome [1]: inactive
AC50 (PGR (gene 5241) [16]): 15.7 µM (active)
outcome [17]: inactive
outcome [18]: inactive
AC50 (PGR (gene 5241) [19]): 17.3 µM (active)
outcome [20]: inactive

CCCCC(CC)COC(=O)c1ccc(C(=O)OCC(CC)CCCC)cc1 (stereo not given)
outcome [6]: inactive
outcome [7]: inactive
outcome [8]: inactive
outcome [12]: inactive
outcome [13]: inactive

COc1cccc(-c2ccc(/C=C\CN3CCCCCC3)cc2Cl)c1
outcome [2]: inactive
outcome [1]: inactive

CN(C)c1ccc(Cc2ccc(N(C)C)cc2)cc1
outcome [2]: inactive
outcome [1]: inactive

O=C(NS(=O)(=O)/C=C/c1ccccc1)c1ccc(F)cc1Cl
AC50 [6]: 7.49 µM (active)
AC50 [7]: 5.24 µM (active)
outcome [12]: inactive
